A549 viability = counter-screen for Nrf2 inhibitors: cytotoxicity in A549 cells | A549 ARE-Fluc cells, CellTiter-Fluor viability, 18-24 h | Potency, µM (top dose mostly 46 µM), most hits filed as inhibitors | 0.16% of 390,000 active | AID 504648
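A549 ARE_Fluc cells in 5% FBS OPTI-MEM were exposed to compounds in concentration-response for 18-24 h at 37 deg C. Viability was read by CellTiter-Fluor fluorescence (Ex 405/Em 525) after 30 min, before the luciferase read.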
IDH1 R132H inh = human IDH1 R132H inhibition | AID 602179 | O75874 | IDH1-R132H enzyme, NADPH consumption, diaphorase/resazurin fluorescence | Potency, µM (series often up to 76.6 µM), actives largely listed as inhibitors | 0.093% of 390,000 active; also: nearly all actives have a fitted effect of over 65% in size
Target sequence (O75874 whole entry R132H, stated change not applied): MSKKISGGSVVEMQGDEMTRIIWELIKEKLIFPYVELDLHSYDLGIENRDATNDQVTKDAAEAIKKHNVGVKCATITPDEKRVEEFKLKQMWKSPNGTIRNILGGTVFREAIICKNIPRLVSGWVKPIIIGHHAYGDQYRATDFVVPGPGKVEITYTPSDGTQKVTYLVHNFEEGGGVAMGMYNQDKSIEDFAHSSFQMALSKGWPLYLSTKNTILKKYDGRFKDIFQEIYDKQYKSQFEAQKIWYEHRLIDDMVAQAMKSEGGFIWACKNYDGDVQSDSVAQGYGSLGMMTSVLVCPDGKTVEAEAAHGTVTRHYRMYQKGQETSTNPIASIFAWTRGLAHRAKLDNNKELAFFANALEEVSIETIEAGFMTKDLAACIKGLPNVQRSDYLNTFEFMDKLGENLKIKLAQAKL
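IDH1-R132H (0.5 ug/mL) preincubated 30 min with compound, then NADPH (0.016 mM) and alpha-KG (2 mM) added; 80 min at RT, pH 7.5. Remaining NADPH coupled via diaphorase/resazurin to fluorescence (540/590 nm); concentration-response curves normalized to no-enzyme control.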
ELG1 repair inh = ELG1-dependent DNA repair inhibition. Potency, µM (doses to about 46.1 µM), most hits filed as inhibitors. 2.3% of 330,000 active. HEK293T ELG1-luciferase reporter, luminescence, 16 h; DNA damage induced by 5-fluorouridine. AID 504467; also: nearly all actives have a fitted effect of over 55% in size
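DMSO vehicle served as the neutral condition. Each well held 2,000 cells given 5-fluorouridine plus compound; after 16 hr at 37 °C/5% CO2, ONE-Glo was added and luciferase measured 30 min later.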
Nrf2 activator = activators of Nrf2 (ARE) signaling. AREc32 ARE-luciferase reporter (MCF7-derived line), luminescence, 24 h. Potency, µM (doses to about 46.1 µM), actives largely listed as activators. 0.31% of 410,000 active; also: nearly all actives have a fitted effect of over 65% in size
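AREc32 cells carrying an ARE-driven firefly luciferase, 1000 cells/well in OPTI-MEM with 5% FBS, dosed after overnight attachment and incubated 24 hr at 37 deg C. Steady-Glo luminescence read after 30 min at RT.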
Nrf2 block = inhibitors of Nrf2 signaling; Potency, µM (doses to about 46 µM), most hits filed as inhibitors; A549 ARE-Fluc reporter, luciferase luminescence, 18-24 h; 2.1% of 360,000 active; also: nearly all actives have a fitted effect of over 60% in size
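A549 ARE_Fluc cells, 5000/well, 5% FBS OPTI-MEM; compounds in dose-response, 18-24 h at 37 °C/5% CO2; CellTiter-Fluor viability read (Ex 405/Em 525), then BugLite luciferase luminescence = Nrf2 activity.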
Large screens that a line does not name were inactive. Sampled rows, rich in hits. Any-hit rate of the full collection: about 3.8%. Calls follow the shape of the dose curve; as a rule, active = well fitted curve in the direction sought with a large enough effect; inconclusive = small, poorly fitted or top-dose-only effect, or another doubt; inactive = no such curve, though single readings can be large; an effect the other way counts as inactive or inconclusive.

Cc1ccccc1NC(=O)CSc1nc2cc3c(cc2cc1C)CCC3	A549 viability inconclusive
O=C(N/N=C/c1ccc([N+](=O)[O-])s1)C(O)c1ccccc1 (stereo not given)	A549 viability inconclusive, ELG1 repair inh inconclusive, Nrf2 block 5.17µM
Cc1cc(NCc2ccccn2)n2nc(C)c(-c3ccccc3)c2n1	ELG1 repair inh 23µM, Nrf2 block inconclusive
O=C(Nc1ccccn1)c1ccc2nc(-c3ccccc3)c(-c3ccccc3)nc2c1	none (no result: A549 viability, IDH1 R132H inh, Nrf2 activator, Nrf2 block)
CCc1c(C(=O)NC2CCCc3ccccc32)[nH]c(C)c1C(C)=O (stereo not given)	ELG1 repair inh inconclusive
CC(=O)c1ccc(S(=O)(=O)N2CCN(C(=O)c3ccc(COc4ccccc4)o3)CC2)cc1	ELG1 repair inh inconclusive, Nrf2 block inconclusive
O=C(CNc1cccc2ccccc12)N/N=C/c1ccc([N+](=O)[O-])o1	A549 viability inconclusive, ELG1 repair inh inconclusive, Nrf2 block 16µM
CCc1ccc(N2CC(C(=O)OCC(=O)Nc3ccc([N+](=O)[O-])cc3)CC2=O)cc1 (stereo not given)	Nrf2 block inconclusive
Cc1ccc(-c2csc(N3CCC[C@@H]3C(=O)NCCn3c(C(F)(F)F)nc4ccccc43)n2)cc1	ELG1 repair inh inconclusive, Nrf2 block inconclusive
COCCn1cnc2c(c1=O)c1nc3ccccc3nc1n2/N=C/c1ccco1	none
O=C(Nc1cc(=O)c2ccccc2o1)N1CCOCC1	ELG1 repair inh 5.8µM, Nrf2 block inconclusive (no result: A549 viability)
COc1ccc(CCNC(=O)c2ccc3c(c2)CCN3S(=O)(=O)c2ccc(Cl)cc2)cc1	Nrf2 block inconclusive (no result: ELG1 repair inh)
Cc1cc(NC(=O)CS(=O)(=O)c2cn(Cc3ccccc3Cl)c3ccccc23)no1	ELG1 repair inh inconclusive, Nrf2 block 26µM
Cc1ccc(NS(=O)(=O)c2cc3c(cc2-c2ccco2)NC(=O)CO3)cc1C	none (no result: IDH1 R132H inh, ELG1 repair inh, Nrf2 activator)
COc1ccc(S(=O)(=O)N2CCOCC2)cc1NC(=O)COC(=O)c1ccc([N+](=O)[O-])s1	ELG1 repair inh 23µM
COc1ccc(F)cc1S(=O)(=O)NCC(c1ccco1)S(=O)(=O)c1ccc(F)cc1 (stereo not given)	Nrf2 activator inconclusive (no result: ELG1 repair inh, Nrf2 block)
Cc1ccnc(SCC(=O)NC2CC2)n1	none
COc1ccc(CC(=O)N2CCC(Nc3nc4ccccc4n3Cc3ccc(F)cc3)CC2)cc1	ELG1 repair inh 21µM, Nrf2 block inconclusive
Cc1ccccc1-n1cnc2c(sc3nc(N4CCOCC4)c4c(c32)CCCC4)c1=O	ELG1 repair inh inconclusive, Nrf2 block 21µM
Cc1ccccc1Nc1nc(-c2sc(NC(=O)c3ccco3)nc2C)cs1	ELG1 repair inh inconclusive
O=C(CSCc1ccccc1Br)N/N=C/c1ccc(OCC(=O)N2CCCCC2)cc1	ELG1 repair inh 25.9µM
CC(C)Sc1ncc(Cl)c(C(=O)N(Cc2ccc(F)cc2)C2CCS(=O)(=O)C2)n1 (stereo not given)	none (no result: ELG1 repair inh)
Cc1cc(C)c(-n2c(SCCS(=O)(=O)c3ccc(F)cc3)n[nH]c2=O)c(C)c1	Nrf2 activator 8.91µM
COc1ccc(COc2cc(-c3cccc(OC)c3)nc3ccc(NC(=O)c4ccccc4)cc23)cc1	ELG1 repair inh 6.5µM
O=C1CSC(=S)N1/N=C/c1ccc(O)c(O)c1O	ELG1 repair inh 23µM
c1ccc2c(c1)Nc1ccncc1S2	ELG1 repair inh 18µM, Nrf2 block 29µM
Cc1c(O)ccc2c(CN(C)Cc3ccccc3)cc(=O)oc12	ELG1 repair inh 13µM
O=C(Nc1nnc(-c2cccnc2)o1)c1cccc([N+](=O)[O-])c1	ELG1 repair inh 18.3µM (no result: A549 viability, IDH1 R132H inh, Nrf2 activator, Nrf2 block)
COCCCNC(=O)c1sc2ncnc(N3CCc4ccccc4C3)c2c1C	ELG1 repair inh 8.2µM, Nrf2 block inconclusive
COc1ccc(NC(=O)Cn2c(=O)cc(C)c3c(C)nn(C)c32)cc1	none (no result: ELG1 repair inh, Nrf2 block)
COc1cc(C(CC(=O)N2CCOCC2)c2c(OC)cc(OC)c3c(-c4ccccc4)cc(=O)oc23)cc(OC)c1OC (stereo not given)	none (no result: IDH1 R132H inh, ELG1 repair inh, Nrf2 activator)
N/C(=N/OC(=O)c1ccccc1Cl)c1nonc1N	Nrf2 activator 13µM, Nrf2 block inconclusive
Cc1cccc(-c2noc(CCC(=O)NCc3ccco3)n2)c1	none (no result: Nrf2 block)
COc1ccc(C2Nc3ccccc3C(=O)N2Cc2ccccc2)cc1COc1ccc(C)cc1 (stereo not given)	none (no result: IDH1 R132H inh, ELG1 repair inh, Nrf2 activator)
Cc1nc2c(c(=O)n1CCC1=CCCCC1)c1nc3ccccc3nc1n2/N=C/c1ccco1	ELG1 repair inh 5.17µM, Nrf2 block inconclusive
O=C(CSCc1ccccc1)N/N=C/c1ccc(OCC(=O)N2CCCCC2)cc1	none
CCOc1ccc2nc(NC(=O)c3ccc(OC)c(S(=O)(=O)N4CCOCC4)c3)sc2c1	ELG1 repair inh 13µM, Nrf2 block inconclusive
Cc1cc(C)cc(Oc2c(C(F)(F)F)oc3cc(OCC(=O)NC4CCCCC4)ccc3c2=O)c1	none (no result: IDH1 R132H inh, ELG1 repair inh)
CCn1c(SCc2nc(-c3ccccc3)no2)nnc1-c1cccs1	Nrf2 block inconclusive (no result: A549 viability)
Cc1ccc(S(=O)(=O)N2CCOCC2)cc1C(=O)O	none (no result: Nrf2 block)
Cc1ccc(C)c(S(=O)(=O)/N=C2\C=C(NS(=O)(=O)c3ccccc3)C(=O)c3ccccc32)c1	ELG1 repair inh 23µM
CCOC(=O)c1c(C)[nH]c(C(=O)OCC(=O)N2c3ccccc3CC2C)c1C (stereo not given)	ELG1 repair inh inconclusive, Nrf2 block inconclusive
COc1cc2c(-c3ccccc3O)nc3c(c(C)nn3-c3ccccc3)c2cc1OC	Nrf2 block inconclusive
Cn1c(CNC(=O)CCNC(=O)c2cccc(Cl)c2)cc(=O)n(C)c1=O	none
Cc1ccc(/C=C2\Sc3ccccc3C2=O)s1	ELG1 repair inh inconclusive, Nrf2 activator 11µM
O=C(CN1CCOCC1)NN=Cc1ccc([N+](=O)[O-])o1	none (no result: A549 viability, IDH1 R132H inh, ELG1 repair inh, Nrf2 block)
COc1ccc2cc(CN(Cc3ccco3)C(=S)NCC3CCCO3)c(=O)[nH]c2c1 (stereo not given)	ELG1 repair inh 23µM
CC1(C)O[C@@H]2C[C@H]3[C@@H]4CCC5=CC(=O)C=C[C@]5(C)[C@@]4(F)[C@@H](O)C[C@]3(C)[C@]2(C(=O)CO)O1	ELG1 repair inh inconclusive, Nrf2 block 0.0041µM
Cc1cc(C)cc(OCC(=O)NCC2(N3CCOCC3)CCCCC2)c1	none (no result: ELG1 repair inh)
O=[N+]([O-])c1cc(O)c2ncccc2c1	ELG1 repair inh 2.6µM, Nrf2 activator inconclusive
Clc1ccsc1-c1csc(-c2cccnc2)n1	A549 viability inconclusive, ELG1 repair inh inconclusive, Nrf2 activator 2.2µM (no result: Nrf2 block)
COc1ccc(C2C(C#N)=C(C)NC3=C2C(=O)CC(C)(C)C3)cc1 (stereo not given)	none

Screening data (PubChem BioAssay)
